Laboratory results published in PubChem BioAssay (NCATS).
Results filed as inconclusive are left out. Calls of active or inactive are those of the source. Calls come from the whole dose curve; as a rule, active = well fitted cell-killing curve with a large enough effect; inconclusive = small, poorly fitted or top-dose-only effect, or effect the other way; inactive = no such curve, though single readings can be large or run the other way.

Test: Quantitative High-Throughput drug screen in 47 multiple myeloma cell lines against the NCATS MIPE library collection: KMM1_JCRB cell viability assay (AID 1918960); note: nearly all actives have a fitted effect of over 30% in size
Settings: KMM1 myeloma viability, CellTiter-Glo ATP luminescence, 48 h; series mostly up to 45.8 µM; viability (% of DMSO): at the top concentration
Description: PI: Beverly A. Mock Ph.D.
Laboratory of Cancer Biology and Genetics,
Center for Cancer Research, National Cancer Institute,
National Institute of Health, Bethesda, Maryland
Drug resistance and disease progression are common in multiple myeloma (MM) patients, underscoring the need for new therapeutic combinations. […] We hypothesized that effective combinations would reduce MYC expression and enhance p16 activity. […] These preclinical data identify potentially useful drug combinations for evaluation in drug-resistant MM and reveal potential mechanisms of combined drug sensitivity.
Described herein is the primary MIPE qHTS used to cherrypick compounds. Validated compounds were then further tested for potential synergistic activiy.
[1] Peat TJ, Gaikwad SM, Dubois W, Gyabaah-Kessie N, Zhang S, Gorjifard S, Phyo Z, Andres M, Hughitt VK, Simpson RM, Miller MA, Girvin AT, Taylor A, Williams D, D'Antonio N, Zhang Y, Rajagopalan A, Flietner E, Wilson K, Zhang X, Shinn P, Klumpp-Thomas C, McKnight C, Itkin Z, Chen L, Kazandijian D, Zhang J, Michalowski AM, Simmons JK, Keats J, Thomas CJ, Mock BA. Drug combinations identified by high-throughput screening promote cell cycle transition and upregulate Smad pathways in myeloma. Cancer Lett. 2023 Aug 1;568:216284. doi: 10.1016/j.canlet.2023.216284. Epub 2023 Jun 24. PMID: 37356470; PMCID: PMC10408729.
SEQUENCE No. (e.g., 1, 2, 3, etc.); […] (e.g., Cells, Incubation, Reagent, etc.); VALUE and DESCRIPTION.
1; Cells; 5 uL; white, solid bottom 1536-well Greiner assay plate.
2; Compounds; 23 nL; Kalypsis pin tool (Wako USA) equipped with a 1536-well pin head to transfer to the assay plates.
3; Incubation; 48 hours; 37C incubation.
4; Reagent;5uL; CellTiter Glo (Promega).
5; Detector; 425V; Luminescence; Viewlux PerkinElmer.
NOTES (numbers refer to Sequence numbers above)
1. The cell-based screening methods employed in this study were like those previously published. Briefly, the corresponding myeloma cell lines were screened in 1,536-well plates with 500 cells, 5-uL per well for inhibition of cell viability (assessed by measuring ATP levels with CellTiterGlo).
2. NCATS MIPE 4.0 library of approved and investigational drugs were added using the Kalypsis pin tool. Wells treated with DMSO only for 100% viability and media only cells for 0% viability were used as controls.
3. The assay plates were covered and incubated for 48 hours in a 37C, 5% CO2 incubator with controlled humidity.
4. After 48 hours, CellTilter-GloTM luminescent substrate mix (Promega) reagent was added to the assay plate and plates we incubated for 5 min at room temperature.
5. Signal was measured as median relative luminescence units on a ViewLux (PerkinElmer) multiplate reader.
[1] Heske CM, Davis MI, Baumgart JT, Wilson K, Gormally MV, Chen L, Zhang X, Ceribelli M, Duveau DY, Guha R, Ferrer M, Arnaldez FI, Ji J, Tran HL, Zhang Y, Mendoza A, Helman LJ, Thomas CJ. Matrix Screen Identifies Synergistic Combination of PARP Inhibitors and Nicotinamide Phosphoribosyltransferase (NAMPT) Inhibitors in Ewing Sarcoma. Clin Cancer Res. 2017 Dec 1;23(23):7301-7311. doi: 10.1158/1078-0432.CCR-17-1121. Epub 2017 Sep 12. PMID: 28899971; PMCID: PMC6636827.
Potency is the fitted concentration of half-maximal effect.

Structure (SMILES) | Potency | viability (% of DMSO)
CCOC(=O)C1=C(N)Oc2ccc(Br)cc2C1C(C#N)C(=O)OCC (stereo not given) | 16.6 µM (active) | 
COc1ccc(C2Sc3ccccc3N(CCN(C)C)C(=O)C2OC(C)=O)cc1 (stereo not given) |  | 101% (inactive)
COc1cc(O)c2c(c1)C(=O)c1cc(C)cc(O)c1C2=O |  | 97.6% [at 23.2 µM] (inactive)
CC(C)C(C)C=CC(C)C1CCC2C3=CC=C4CC(O)CCC4(C)C3CCC21C (stereo not given) |  | 104% (inactive)
COCCOc1nc(-c2ccc(Cl)c(Cl)c2)n(-c2ccc(NC(=O)CCl)cc2)n1 | 14.8 µM (active) | 
COC(=O)N[C@H](C(=O)N1CCC[C@@H]1c1ncc(-c2ccc(-c3ccc(-c4cnc([C@@H]5CCCN5C(=O)[C@@H](NC(=O)OC)C(C)C)[nH]4)cc3)cc2)[nH]1)C(C)C | 16.6 µM (active) | 
C[N+](C)(C)CC(=O)O |  | 92.4% (inactive)
CNC1CCC(N(Cc2cccc(-c3ccncc3)c2)C(=O)c2sc3c(F)ccc(F)c3c2Cl)CC1 (stereo not given) | 18.7 µM (active) | 
COc1cccc(-c2cc(=O)c3ccccc3o2)c1N |  | 75% (inactive)
COc1ccc2cc(-c3nc(-c4ccc(S(C)=O)cc4)[nH]c3-c3ccncc3)ccc2c1 (stereo not given) | 23.5 µM (active) | 
Cc1ccn(-c2ccc(-c3ncco3)cc2)c(=O)c1-c1ccc2nc(N)ncc2c1 | 13.2 µM (active) | 
CO[C@@H](C(=O)N1Cc2[nH]nc(NC(=O)c3ccc(N4CCN(C)CC4)cc3)c2C1)c1ccccc1 | 7.43 µM (active) | 
CC(C)C[C@H](CC(=O)O)C(=O)N[C@@H](Cc1c[nH]c2ccccc12)C(=O)N[C@@H](C)c1ccccc1 |  | 79.6% (inactive)
CC1CCC(C(=O)N(c2cc(C#CC(C)(C)C)sc2C(=O)O)C2CCC(O)CC2)CC1 (stereo not given) |  | 107% (inactive)
CNC(=O)c1ccc2cc(C3(O)CCn4cncc43)ccc2c1 (stereo not given) |  | 98.7% (inactive)
Cc1cc(OCCCc2c(C(=O)O)n(Cc3cccnc3)c3c(-c4c(COc5ccc(N6CCN([S+](C)(=O)[O-])CC6)cc5)nn(C)c4C)cccc23)cc(C)c1Cl | 9.35 µM (active) | 
COc1cc2ncnc(Nc3ccc(F)c(Cl)c3)c2cc1OCCCN1CCOCC1 | 8.55 µM (active) | 
COc1cc2ncnc(-n3nc(-c4ccccn4)nc3N)c2cc1OC | 1.05 µM (active) | 
CC=C(C)C(=O)O[C@H]1C(C)=C[C@]23C(=O)[C@@H](C=C(CO)[C@@H](O)[C@]12O)[C@H]1[C@@H](C[C@H]3C)C1(C)C | 11.8 µM (active) | 
CC1(C)S[C@H]2[C@H](NC(=O)[C@@H](N)c3ccc(O)cc3)C(=O)N2[C@@H]1C(=O)O | 2.09 µM (active) | 

Structure (SMILES) | Potency | viability (% of DMSO)
CC(=O)N(C)C1(c2ccccc2)CCN(CCC[C@]2(c3ccc(Cl)c(Cl)c3)CCCN(C(=O)c3ccccc3)C2)CC1 | 14.8 µM (active) | 
CC=CCC(C)C(O)C1C(=O)NC(CC)C(=O)N(C)CC(=O)N(C)C(CC(C)C)C(=O)NC(C(C)C)C(=O)N(C)C(CC(C)C)C(=O)NC(C)C(=O)NC(C)C(=O)N(C)C(CC(C)C)C(=O)N(C)C(CC(C)C)C(=O)N(C)C(C(C)C)C(=O)N1C (stereo not given) |  | 77.7% (inactive)
CC(C)C(=O)Oc1ccc(CO)cc1[C@H](CCN(C(C)C)C(C)C)c1ccccc1 |  | 91.8% (inactive)
O=C1C(Cl)=C(NCCN2CCOCC2)C(=O)c2ncccc21 | 3.32 µM (active) | 
O=c1c(O)c(-c2ccc(O)cc2)oc2cc(O)cc(O)c12 | 16.6 µM (active) | 
O=c1cc(CN2CCOCC2)occ1OCCCCCSc1ccnc2cc(C(F)(F)F)ccc12 | 13.2 µM (active) | 
Oc1ccc(C2=Cc3ccc(O)cc3OC2)cc1 | 2.64 µM (active) | 
CCn1cc(C(=O)O)c(=O)c2ccc(C)nc21 |  | 92.8% (inactive)
CC[C@@]1(O)C[C@H](O[C@H]2C[C@H](N(C)C)[C@H](O[C@H]3C[C@H](O)[C@H](O[C@H]4CCC(=O)[C@H](C)O4)[C@H](C)O3)[C@H](C)O2)c2c(cc3c(c2O)C(=O)c2c(O)cccc2C3=O)[C@@H]1C(=O)OC | 5.9 µM (active) | 
O=c1cc(N2CCOCC2)oc2c(-c3cccc4c3sc3ccccc34)cccc12 | 5.9 µM (active) | 
CS(=O)c1ccc(-c2nc(-c3ccc(F)cc3)c(-c3ccncc3)[nH]2)cc1 (stereo not given) | 34 µM (active) | 
Cn1c(N2CCCCS2(=O)=O)nc(C(=O)NCc2ccc(F)cc2)c(O)c1=O |  | 127% (inactive)
CC(C)(C)COc1ccc(-n2cc(C(=O)O)cn2)cc1C#N |  | 100% (inactive)
CC(C)(C)C(=O)Oc1ccc2c(c1)nc(NC(=O)c1cccc([N+](=O)[O-])c1)n2CCCO |  | 92.3% (inactive)
Cc1ccc(Nc2cc(-c3cccc(N4C(=O)c5ccccc5C4=O)c3)ncn2)cc1NS(C)(=O)=O | 18.7 µM (active) | 
Nc1ncnc2ccccc12 |  | 113% (inactive)
Cc1ccc(C(=O)Nc2cccc(C(F)(F)F)c2)cc1Nc1nc(-c2cccnc2)nc2c1cnn2C |  | 92.9% (inactive)
O=C(CCc1ccc(O)cc1)c1c(O)cc(O)cc1O[C@@H]1O[C@H](CO)[C@H](O)[C@H](O)[C@H]1O |  | 81.9% (inactive)
CC[C@]1(O)C[C@@H]2CN(CCc3c([nH]c4ccccc34)[C@@](C(=O)OC)(c3cc4c(cc3OC)N(C=O)[C@@H]3C45CCN4CC=C[C@](CC)([C@H]45)[C@@H](OC(C)=O)[C@]3(O)C(=O)OC)C2)C1 (stereo not given in full) |  | 88.9% (inactive)
CC(C)(C)Cn1c(N)nc2ccc(-c3[nH]c(C(C)(C)C)nc3-c3ccc(F)cc3)nc21 |  | 92.9% (inactive)
